Activity calls are given as the source filed them. Unless noted, the rule behind the calls is not given here.

A short description of assay [1]: anti-His antibody binders, primary screen, artefact control for SMM control protein annotation, biochemical, small-molecule microarray, 635 nm fluorescence (AID 1128).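 Note: score merges feature fluorescence with signal-to-noise for each printed compound spot.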 The conditions noted are these: anti-His Alexa647 antibody binding, higher = more signal.
The subject of assay [2] is Human papillomavirus type 1a E7 protein (residues 1-88). Kind of assay: HPV1a E7 small-molecule binders, primary screen, biochemical, small-molecule microarray, residues 1-88, 635 nm (AID 1129). The following applies: small-molecule microarray binding, fluorescence 635 nm; higher = more signal.
Assay [3] deals with Focal adhesion kinase 1 (Homo sapiens) (UniProt Q05397). Kind of assay: small-molecule microarray binders of FAK, primary screen, biochemical, 635/667 nm fluorescence, BSA, DTT (AID 1130).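 Note: composite of spot emission at 667 nm and signal to noise over triplicate slides.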 The conditions noted are these: PTK2 binding, 635 nm fluorescence, higher = more signal.
The subject of assay [4] is Fibrinogen (Alexa647-labelled). Kind of assay: fibrinogen binders on compound microarrays, profiling panel, artefact control for SMM control-protein annotation, biochemical, small-molecule microarray, 635/667 nm fluorescence (AID 1131).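 Note: z-score merges 667 nm fluorescence with per-spot signal-to-noise over triplicate slides.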 The following applies: fibrinogen-A647 binding fluorescence, higher = more signal.
In assay [5] the target is Follistatin (Homo sapiens) (UniProt P19883). Kind of assay: follistatin binders on small-molecule microarrays, primary screen, biochemical, small-molecule microarray, 635/667 nm fluorescence (AID 1132). The following applies: FST binding, 635 nm fluorescence, higher = more signal.
Assay [6] addresses Fibroblast growth factor 2 (Homo sapiens) (UniProt P09038). Kind of assay: FGF2 binders on small-molecule microarrays, primary screen, biochemical, small-molecule microarray, 635/667 nm fluorescence (AID 1133). The following applies: small-molecule microarray binding, FGF2, fluorescence 635/667; higher = more signal.
Assay [7] in a line: mitochondrial membrane potential change in A549 cells, profiling panel, cell-based, JC-1 fluorescence, basal, 24 h, 100 nL (AID 1138).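 Note: A549 lung adenocarcinoma cells under basal conditions with no added stimulus; test concentration not given here.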 The conditions noted are these: higher = more signal.
The subject of another assay is Lefty1. Kind of assay: Lefty1 binders on small-molecule microarrays, primary screen, biochemical, small-molecule microarray, 635/667 nm fluorescence (AID 1139). The conditions noted are these: small-molecule microarray binding, fluorescence 635/667; higher = more signal.
Assay [8] concerns wheat germ agglutinin (Triticum aestivum), Alexa647-labelled. Kind of assay: wheat germ agglutinin binders on compound microarrays, profiling panel, artefact control for SMM control-protein annotation, biochemical, small-molecule microarray, 635/667 nm fluorescence (AID 1140).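 Note: score merges 667 nm feature emission with signal to noise over triplicate slides.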 The following applies: WGA-A647 binding, 635 nm fluorescence, higher = more signal.
The target of assay [9] is Luciferin 4-monooxygenase (Photinus pyralis) (UniProt P08659). Kind of assay: firefly luciferase enzyme inhibitors, primary screen, biochemical, luminescence, purified enzyme, 2006 set (AID 1141).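 Note: cell-free assay with purified firefly luciferase at 100 ng per well in PBS; test concentration not given here.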 The conditions noted are these: SteadyGlo luminescence, 30 min, higher = more signal, called active from +8 up or from −8 down.
Assay [10] concerns Wnt5a (protein binding on small-molecule microarray). Kind of assay: Wnt5a binders on small-molecule microarray, primary screen, biophysical, 635/667 nm fluorescence (AID 1142).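 Note: fluorescence read at 667 nm with signal to noise per printed feature.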 The following applies: 635 nm fluorescence, higher = more signal.
The nature of assay [11]: cell viability in Huh7 cells, primary screen, cytotoxicity control for HCV replication inhibitor project, CellTiter-Glo luminescence, basal, 48 h (AID 1143).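 Note: Huh7 hepatoma cells carrying a hepatitis C replication reporter with no stimulus; test concentration not given here.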 The following applies: Huh7 HCV replicon, higher = more signal, called active from +8 up or from −8 down. For orientation: In ATP-based viability assays light output follows the ATP content of the culture.
Assay [12] in a line: P. aeruginosa biofilm formation inhibitors, primary screen, PAO1 strain, BacTiter-Glo luminescence, LB-PBS (AID 1144). The conditions noted are these: 12 h, higher = more signal.
Assay [13] is described as follows: CREB reporter modulators without forskolin, primary screen, cell-based, PC12, CRE-LacZ reporter, unstimulated (AID 1145). The conditions noted are these: no forskolin, luminescence, 4.5 h, higher = more signal, called active from +8 up or from −8 down.
Assay [14] is described as follows: CREB reporter modulators under forskolin, primary screen, cell-based, PC12, CRE-LacZ reporter, forskolin-stimulated (AID 1146).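 Note: PC12 cells with 6xCRE LacZ reporter stimulated by forskolin 10 µM; beta-galactosidase reporter signal reflecting CREB driven transcription.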 The following applies: luminescence, 4.5 h, higher = more signal, called active from +8 up or from −8 down.
Assay [15] concerns the target Streptavidin (Streptomyces avidinii) (UniProt P22629). Kind of assay: streptavidin binders on small-molecule microarray, primary screen, artefact control for SMM compound annotation, biophysical, 635/667 nm fluorescence (AID 1147).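 Note: signal reflects streptavidin binding to arrayed compounds as a control protein.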 The conditions noted are these: streptavidin binding, higher = more signal.
Assay [16] is described as follows: small-molecule binders of probe aInhba, primary screen, biochemical, small-molecule microarray, 635/667 nm fluorescence (AID 1148).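 Note: score merges 667nm spot fluorescence with signal-to-noise for antibody binding to printed compounds.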 The following applies: higher = more signal.
For assay [17], the target named is Torsin-1A (Homo sapiens) (UniProt O14656). Kind of assay: torsin A binders from cell lysate, primary screen, small-molecule microarray, wild-type, 635/667 nm (AID 1149). The following applies: COS7 hTOR1A-WT lysate, 635 nm fluorescence, higher = more signal.
Assay [18] shares this target. Kind of assay: small-molecule binders of mutant TOR1A in lysate, primary screen, cell lysate, small-molecule microarray, COS7 lysate, 635/667 nm fluorescence (AID 1150).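 Note: score pools 667 nm emission and signal to noise measuring lysate protein binding.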 The following applies: COS7 hTOR1A mutant lysate, 635 nm fluorescence, higher = more signal.
In assay [19] the test system is Sonic hedgehog protein (Shh). Kind of assay: small-molecule binders of Shh protein, primary screen, biochemical, small-molecule microarray, 635/667 nm fluorescence (AID 1151).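 Note: Shh protein binding to compounds spotted on small-molecule microarray slides; score combines spot fluorescence intensity with signal-to-noise across triplicate slides.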 The conditions noted are these: small-molecule microarray binding, 635 nm fluorescence; higher = more signal.

Chain of Streptavidin (Streptomyces avidinii) (P22629 whole entry, looked up): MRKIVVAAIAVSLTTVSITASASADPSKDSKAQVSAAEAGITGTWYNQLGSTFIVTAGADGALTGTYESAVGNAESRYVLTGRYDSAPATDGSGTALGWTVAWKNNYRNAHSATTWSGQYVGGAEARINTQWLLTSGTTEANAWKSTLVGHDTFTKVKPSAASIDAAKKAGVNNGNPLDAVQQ
Chain of Follistatin (Homo sapiens) (P19883 whole entry, looked up): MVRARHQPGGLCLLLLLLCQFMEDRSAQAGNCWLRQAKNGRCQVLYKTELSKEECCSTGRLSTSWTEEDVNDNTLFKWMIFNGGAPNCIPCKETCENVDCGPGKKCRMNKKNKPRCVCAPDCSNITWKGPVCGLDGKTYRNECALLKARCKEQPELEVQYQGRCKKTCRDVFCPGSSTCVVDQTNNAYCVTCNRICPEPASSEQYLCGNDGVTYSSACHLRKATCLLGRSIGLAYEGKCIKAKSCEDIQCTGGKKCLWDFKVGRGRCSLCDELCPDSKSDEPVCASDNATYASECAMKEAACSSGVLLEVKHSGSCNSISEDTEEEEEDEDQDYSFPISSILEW
Chain of Focal adhesion kinase 1 (Homo sapiens) (Q05397 whole entry, looked up): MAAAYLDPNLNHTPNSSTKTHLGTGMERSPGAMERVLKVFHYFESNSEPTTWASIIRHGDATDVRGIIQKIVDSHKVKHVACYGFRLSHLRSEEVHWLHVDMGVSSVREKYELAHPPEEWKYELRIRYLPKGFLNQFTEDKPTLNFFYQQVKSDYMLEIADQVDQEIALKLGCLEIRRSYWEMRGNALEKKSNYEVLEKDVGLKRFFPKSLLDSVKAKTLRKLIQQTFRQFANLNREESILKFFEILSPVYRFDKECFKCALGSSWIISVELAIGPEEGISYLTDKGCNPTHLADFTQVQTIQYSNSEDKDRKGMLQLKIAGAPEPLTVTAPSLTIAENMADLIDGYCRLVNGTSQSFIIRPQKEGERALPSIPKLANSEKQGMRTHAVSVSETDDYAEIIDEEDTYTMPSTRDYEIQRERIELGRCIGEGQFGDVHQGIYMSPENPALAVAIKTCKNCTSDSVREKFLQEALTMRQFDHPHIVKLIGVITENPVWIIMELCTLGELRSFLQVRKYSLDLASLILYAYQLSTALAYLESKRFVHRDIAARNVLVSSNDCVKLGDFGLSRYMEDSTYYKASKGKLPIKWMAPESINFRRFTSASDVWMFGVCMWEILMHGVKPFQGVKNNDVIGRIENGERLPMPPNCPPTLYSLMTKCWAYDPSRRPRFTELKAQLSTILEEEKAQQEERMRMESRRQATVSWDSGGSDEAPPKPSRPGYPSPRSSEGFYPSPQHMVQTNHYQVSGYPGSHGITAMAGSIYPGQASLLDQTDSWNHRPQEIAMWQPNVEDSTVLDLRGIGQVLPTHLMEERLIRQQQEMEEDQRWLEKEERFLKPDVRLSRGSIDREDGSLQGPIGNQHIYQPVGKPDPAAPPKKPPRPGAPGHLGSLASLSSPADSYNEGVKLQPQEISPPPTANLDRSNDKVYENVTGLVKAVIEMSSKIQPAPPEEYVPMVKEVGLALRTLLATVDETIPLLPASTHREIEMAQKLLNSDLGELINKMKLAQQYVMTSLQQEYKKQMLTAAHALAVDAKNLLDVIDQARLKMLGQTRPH
Chain of Fibroblast growth factor 2 (Homo sapiens) (P09038 whole entry, looked up): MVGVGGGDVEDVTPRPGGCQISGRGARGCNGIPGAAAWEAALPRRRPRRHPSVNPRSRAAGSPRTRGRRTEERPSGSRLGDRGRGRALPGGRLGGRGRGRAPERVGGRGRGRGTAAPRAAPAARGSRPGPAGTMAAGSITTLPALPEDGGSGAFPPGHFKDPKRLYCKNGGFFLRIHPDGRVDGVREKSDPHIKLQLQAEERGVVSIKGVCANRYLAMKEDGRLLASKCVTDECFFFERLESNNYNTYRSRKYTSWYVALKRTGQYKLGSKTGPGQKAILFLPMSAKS
Chain of Torsin-1A (Homo sapiens) (O14656 whole entry, looked up): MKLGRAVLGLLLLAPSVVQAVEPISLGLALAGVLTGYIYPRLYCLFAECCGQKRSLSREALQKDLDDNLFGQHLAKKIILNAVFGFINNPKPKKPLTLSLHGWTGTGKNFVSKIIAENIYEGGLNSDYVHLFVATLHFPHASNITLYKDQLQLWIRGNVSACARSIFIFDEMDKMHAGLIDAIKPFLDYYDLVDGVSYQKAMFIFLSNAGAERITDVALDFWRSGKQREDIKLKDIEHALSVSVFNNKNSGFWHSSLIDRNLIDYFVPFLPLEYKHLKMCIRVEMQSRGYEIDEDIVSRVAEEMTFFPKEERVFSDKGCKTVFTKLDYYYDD
Chain of Luciferin 4-monooxygenase (Photinus pyralis) (P08659 whole entry, looked up): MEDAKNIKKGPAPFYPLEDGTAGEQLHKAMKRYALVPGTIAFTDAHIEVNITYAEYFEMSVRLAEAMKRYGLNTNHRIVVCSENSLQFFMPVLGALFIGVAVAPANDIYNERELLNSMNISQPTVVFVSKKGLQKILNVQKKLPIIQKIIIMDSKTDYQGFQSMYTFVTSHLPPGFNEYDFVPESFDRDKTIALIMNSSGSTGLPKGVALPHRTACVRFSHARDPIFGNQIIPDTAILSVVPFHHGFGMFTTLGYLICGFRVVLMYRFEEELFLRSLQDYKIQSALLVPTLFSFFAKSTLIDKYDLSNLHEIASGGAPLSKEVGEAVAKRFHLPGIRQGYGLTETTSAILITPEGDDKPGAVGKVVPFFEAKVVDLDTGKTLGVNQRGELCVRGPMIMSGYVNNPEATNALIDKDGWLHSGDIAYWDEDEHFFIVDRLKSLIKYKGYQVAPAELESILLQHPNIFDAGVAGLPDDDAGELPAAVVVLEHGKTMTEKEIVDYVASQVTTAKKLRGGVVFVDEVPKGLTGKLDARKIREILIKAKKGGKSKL

Take `CCOC(=O)C1=CC[C@@H](c2cccc(Cl)c2)N(S(=O)(=O)c2ccc(C)cc2)[C@H]1c1ccc(C#N)cc1`: the composite z-score came out at 0.931 in assay [1]; 1.26 in assay [2]; 0.444 in assay [3]; 0.716 in assay [4]; 0.938 in assay [5]; 0.56 in [6]. Besides, the composite z-score in the assay with Lefty1 came to 1.09; in assay [8], 0.985; in assay [10], 0.473; in assay [15], 1.15; in [16] it was 0.0627; in the assay with Torsin-1A (Homo sapiens) [17], 0.384. Besides, the composite z-score with Torsin-1A (Homo sapiens) [18] came out at 0.788; in assay [19], 0.741. Further, the z-score in assay [7] was 1.22; in assay [9], 1.35 (inactive); in assay [11], -1.1 (inactive); in [12] it was 0.494 (inactive); in assay [13] it was -0.228 (inactive); in [14], 0.119 (inactive).

For `O=C(NCCN1CCOCC1)[C@@H]1c2ccccc2C(=O)N(Cc2cc(F)cc(C(F)(F)F)c2)[C@H]1c1ccc(CO)cc1`, the composite z-score in assay [1] is 0.195; in [2], 0.0794; in assay [3], 0.205; in [4], -0.732; in assay [5], 0.687; in assay [6] it was -0.77. For the same molecule, the composite z-score was 0.314 with Lefty1; -0.254 in assay [8]; -0.33 in assay [10]; -0.78 in [15]; 0.422 in assay [16]; 0.543 with Torsin-1A (Homo sapiens) [17]. The composite z-score turned out to be 0.165 in the assay with Torsin-1A (Homo sapiens) [18] and 1.76 in [19]. Besides, the z-score in [7] is 2.17; in assay [9], -0.183 (inactive); in assay [11] it was -0.269 (inactive); in [12], 0.153 (inactive); in assay [13] it was 0.378 (inactive); in [14], 0.0284 (inactive).

For `O=C(NCc1ccccc1)[C@@H]1c2ccccc2C(=O)N(C2CCCCC2)[C@H]1c1ccc(CO)cc1`, the composite z-score in [1] was 0.61; in assay [2] it was 1.01; in [3], 0.405; in assay [4], -0.0594; in [5], 1.29; in assay [6] it was 0.487. The composite z-score was 0.917 in the assay with Lefty1; 0.803 in assay [8]; 0.191 in [10]; -0.395 in assay [15]; -0.352 in [16]; 0.113 in the assay with Torsin-1A (Homo sapiens) [17]. Further, the values for the composite z-score (with Torsin-1A (Homo sapiens) [18]; in assay [19]) were 1.11 and 1.4, respectively. For the same molecule, the z-score in assay [7] was 2.15; in assay [9], -0.441 (inactive); in assay [11] it was -1.08 (inactive); in [12], 0.583 (inactive); in assay [13], 0.234 (inactive); in assay [14], 0.174 (inactive).

With `CCCNC(=O)[C@@]1(C)c2ccccc2C(=O)N(C(C)C)[C@H]1c1ccc(CO)cc1`, the composite z-score was -0.853 in [1]; -0.54 in assay [2]; 0.198 in [3]; -0.879 in assay [4]; -0.127 in [5]; -0.343 in assay [6]. In addition, the composite z-score in the assay with Lefty1 is -1.38; in assay [8], -0.867; in [10], 0.182; in assay [15], -0.586; in [16], -0.0791; with Torsin-1A (Homo sapiens) [17], 0.398. The figures for the composite z-score (with Torsin-1A (Homo sapiens) [18]; in assay [19]) were -0.435 and -0.946, respectively. The z-score in [7] is -0.809; in assay [9] it was 0.33 (inactive); in assay [11], -4.29 (inactive); in assay [12], -0.744 (inactive); in assay [13], 0.0279 (inactive); in assay [14], 0.155 (inactive).

With `COCCOC(=O)N1C(=O)[C@@]2(c3cc(C#CCC(C(=O)OC)C(=O)OC)ccc31)[C@H](c1ccc(OCCO)cc1)N1[C@H](c3ccccc3)[C@H](c3ccccc3)OC(=O)[C@H]1[C@@H]2C(=O)NC[C@H](O)c1ccccc1`, the composite z-score in assay [1] was 1.18; in [2] it was 1.22; in assay [3], 0.418; in [4], 0.952; in [5], 1.29; in assay [6], 1.7. In addition, the composite z-score turned out to be 1.15 in the assay on Lefty1; 0.422 in [8]; 0.354 in assay [10]; 0.521 in assay [15]; 0.281 in assay [16]; 1.72 with Torsin-1A (Homo sapiens) [17]. The composite z-score is 1.18 with Torsin-1A (Homo sapiens) [18] and 2.14 in assay [19]. Besides, the z-score in assay [7] was -0.95; in assay [9], -0.056 (inactive); in [11], -1.84 (inactive); in assay [12] it was -1.29 (inactive); in [13], -1.56 (inactive); in assay [14], -0.526 (inactive).

For the molecule `COC(=O)[C@@]1(Cc2ccc(F)cc2)[C@H]2c3cc(C(=O)N4CCCC4)n(CCc4ccc(OC)c(Br)c4)c3C[C@H]2CN1C(=O)c1ccccc1`, the composite z-score was 2.45 in assay [1]; 1.22 in assay [2]; 1.32 in [3]; 0.831 in assay [4]; 1.08 in assay [5]; -0.705 in [6]. The composite z-score in the assay on Lefty1 is 0.265; in assay [8], 1.38; in [10], 0.375; in assay [15] it was 2.46; in assay [16] it was 0.431; in the assay with Torsin-1A (Homo sapiens) [17] it was 0.17. Moreover, the composite z-score with Torsin-1A (Homo sapiens) [18] is 0.858; in assay [19], -0.328. In addition, the z-score in assay [7] is -1.58; in assay [9], -0.0863 (inactive); in [11] it was -3.82 (inactive); in assay [12], 0.839 (inactive); in [13], 0.0109 (inactive); in assay [14], -1.14 (inactive).

Source of the values: PubChem BioAssay.
